Consider eleven compounds from PubChem BioAssay (NCATS).

Assay [1] in a line: qHTS drug screen for cell cycle checkpoint inhibitors in PARPi-resistant BRCA-mutant ovarian cancer cell lines. (AID 1963452; calls by dose curve). As to conditions: PEO1/OlaR viability, CellTiter-Glo luminescence, 96 h, stronger effect = lower value. The gist of the method: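 PEO1, PEO4 and PEO1/OlaR ovarian cancer cells, 600 per well, exposed 96 h at 37C to a dilution series. Viability read by CellTiter-Glo luminescence, normalized to DMSO and empty wells; activity summarized as Z-AUC.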

Assay [2] in a line: qHTS profiling for inhibitors of Plasmodium falciparum proliferation (AID 504749). Further: potency means the concentration at half of the fitted maximal effect.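 On activity, negative = inhibition: 0% = DMSO vehicle and full inhibition = artemisinin control.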 On all read-outs here: nearly all actives have a fitted effect of over 60% in size. As to conditions: P. falciparum in erythrocytes, SYBR Green DNA, 72 h; for activity, negative = inhibition: at 28.7 µM (top of the series). An outline of the steps: (§1)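 In a 72 h erythrocytic culture (37 C, humidified, 5% CO2) at 2.5% hematocrit and 0.3% starting parasitemia, compounds were tested; SYBR Green I in detergent lysis buffer stained parasite DNA overnight.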
For orientation: In qHTS, concentration-response curves come from the screen itself.

In another assay the test system is 3D7. The description is as above. As to conditions: P. falciparum in erythrocytes, SYBR Green DNA, 72 h; series mostly up to 28.7 µM. An outline of the steps: as §1
A further assay relates to 7G8. The description is as above. Conditions: P. falciparum in erythrocytes, SYBR Green DNA, 72 h; series mostly up to 28.7 µM. The gist of the method:
as §1

The test system of the next assay is AA1029. Described as above. As to conditions: P. falciparum in erythrocytes, SYBR Green DNA, 72 h; series mostly up to 28.7 µM. The gist of the method:
as §1

For the next assay, the system named is AS120. The assay is described as above. As to conditions: P. falciparum in erythrocytes, SYBR Green DNA, 72 h; series mostly up to 28.7 µM. The gist of the method:
as §1

For another assay, the system named is ATS189. The description is as above. As to conditions: P. falciparum in erythrocytes, SYBR Green DNA, 72 h; series mostly up to 28.7 µM. The gist of the method: as §1
For assay [3], the target named is Nuclear receptor subfamily 1 group I member 2 (Homo sapiens) (UniProt O75469). Kind of assay: Dual reporter qHTS for antagonist of Pregnane X Receptor (hPXR) against the NCATS DSHEA and TCM libraries: Luminescence Readout (AID 1920060).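 Further: HepG2 cells carrying hPXR luciferase reporter stimulated with rifampicin at 2 µM; 0% is about no effect.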 Conditions: hPXR dual reporter cells, luciferase luminescence, antagonist mode; series mostly up to 40 µM. The gist of the method:
(§2)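 In antagonist mode, 2 uM rifampicin was added to hPXR-Luc HepG2 cells alongside test substances, incubated 24 h at 37 C; luminescence gave reporter activity, and CellTiter-Fluor fluorescence (405/540 nm) gave viability.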

Assay [4] in a line: Dual reporter qHTS for antagonist of Pregnane X Receptor (hPXR) against the NCATS DSHEA and TCM libraries: Fluorescence Readout (AID 1920061). Further: 0% is about no effect. As to conditions: PXR dual reporter cells, antagonist mode; series mostly up to 40 µM. An outline of the steps:
as §2

For assay [5], the target named is Nuclear receptor subfamily 1 group I member 2 (Homo sapiens) (UniProt O75469). As to the kind of experiment: Dual reporter qHTS for agonist of Pregnane X Receptor (hPXR) against the NCATS DSHEA and TCM libraries: Luminescence readout (AID 1920059). Further: potency means the concentration at half of the fitted maximal effect. On activation: 0% is about no effect. Conditions: hPXR dual reporter cells, luciferase luminescence agonist; series mostly up to 40 µM. An outline of the steps:
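Luminescent PXR reporter read (ONE-Glo) after a CellTiter-Fluor viability read, following 24 h, 37C treatment of HepG2 cells stably carrying hPXR-Luc.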

Where [6] appears, read: measured here: PEO1 parental Z-AUC.

Records with an inconclusive call do not appear. Calls of active or inactive are those of the source. Unless noted, the call rests on the fitted dose curve; in most records, active means well fitted curve in the direction sought with a large enough effect; inconclusive means small, poorly fitted or top-dose-only effect, or another doubt; inactive means no such curve, though single readings can be large; an effect the other way counts as inactive or inconclusive.

Chain of Nuclear receptor subfamily 1 group I member 2 (Homo sapiens) (O75469 whole entry, looked up): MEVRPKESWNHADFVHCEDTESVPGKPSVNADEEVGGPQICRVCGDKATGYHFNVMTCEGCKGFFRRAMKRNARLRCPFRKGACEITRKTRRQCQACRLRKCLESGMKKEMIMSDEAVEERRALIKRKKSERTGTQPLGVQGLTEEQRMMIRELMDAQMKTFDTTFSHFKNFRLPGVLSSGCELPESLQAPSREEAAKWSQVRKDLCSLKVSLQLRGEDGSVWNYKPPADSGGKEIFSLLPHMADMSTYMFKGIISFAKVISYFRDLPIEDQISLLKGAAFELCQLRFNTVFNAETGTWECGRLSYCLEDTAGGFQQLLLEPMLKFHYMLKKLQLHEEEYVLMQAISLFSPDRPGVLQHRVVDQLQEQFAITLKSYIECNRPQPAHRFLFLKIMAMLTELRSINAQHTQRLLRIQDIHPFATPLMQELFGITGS

Regarding `C=C1[C@H](CO)[C@@H](O)C[C@@H]1n1cnc2c(=O)[nH]c(N)nc21`, the Z-AUC in assay [1] was 1.7 (inactive); in assay [1] (setting [6]), 1.15; in [1] (measured here: PEO4 Z-AUC), 1.37.

Consider `C=CC[C@@H]1/C=C(\C)C[C@H](C)C[C@H](OC)[C@H]2O[C@@](O)(C(=O)C(=O)N3CCCC[C@H]3C(=O)O[C@H](/C(C)=C/[C@@H]3CC[C@@H](O)[C@H](OC)C3)[C@H](C)[C@@H](O)CC1=O)[C@H](C)C[C@@H]2OC`, for which the Z-AUC was 1.09 (inactive) in assay [1], 0.699 in assay [1] (setting [6]) and 1.02 in [1] (measured here: PEO4 Z-AUC). Besides, the Potency is 2 µM (active) in assay [2] (parasite line A); 1.26 µM (active) in assay [2] (parasite line B); 0.891 µM (active) in the assay with 3D7; 1 µM (active) in the assay with 7G8; 2 µM (active) in the assay on AA1029; 1.41 µM (active) with AS120. Further, the Potency in the assay on ATS189 was 1 µM (active).

In the case of `C=C1CC[C@H](O)CC1=C/C=C1\CCC[C@]2(C)[C@@H]([C@H](C)/C=C/[C@H](C)C(C)C)CC[C@@H]12`, the outcome in assay [3] and in [4] was inactive.

In the case of `CC[C@H]1OC(=O)[C@H](C)[C@@H](O[C@H]2C[C@@](C)(OC)[C@@H](O)[C@H](C)O2)[C@H](C)[C@@H](O[C@@H]2O[C@H](C)C[C@H](N(C)C)[C@H]2O)[C@](C)(O)C[C@@H](C)CN(C)[C@H](C)[C@@H](O)[C@]1(C)O`, the figures for the Z-AUC in assay [1], in [1] (setting [6]) and in assay [1] (measured here: PEO4 Z-AUC) were 1.04 (inactive), 0.718 and 1.23, respectively. In the assay on 3D7, the Potency entry is “inactive”. Besides, the Potency in the assay with 7G8 is 12.6 µM (active); in the assay on AA1029, 4.47 µM (active); in the assay on AS120 it was 5.01 µM (active); in the assay on ATS189, 12.6 µM (active).

For the compound `CC(C)=CCC/C(C)=C/C=C/C(C)=C/C=C/C(C)=C/C=C/C=C(C)/C=C/C=C(C)/C=C/C=C(\C)CCC=C(C)C`, the Potency result (in [5]; in the assay on AA1029; with ATS189) was “inactive” throughout. For the same compound, the compound was called inactive in [3] and in assay [4]. In addition, the activity, negative = inhibition in assay [2] (parasite line A) was -19% (inactive); in assay [2] (parasite line B) it was -16% (inactive).

For `C=C1CC[C@H](O)C/C1=C\C=C1/CCC[C@]2(C)[C@@H]([C@H](C)CCCC(C)C)CC[C@@H]12`, the Potency in [5] was 31.6 µM (active). Also, the call in [3] and in assay [4] was inactive.

On to `CC(C)=CCC/C(C)=C/CC/C(C)=C/CC/C(C)=C/CC1=C(C)C(=O)c2ccccc2C1=O`, for which the call in [3] and in assay [4] was inactive.

As for `O=C(O)/C=C/c1ccccc1`, the Potency entry (in assay [5]; in the assay on 3D7; in the assay on 7G8; in the assay with AA1029; in the assay with AS120; in the assay on ATS189) was “inactive” throughout. In addition, the compound was called inactive in assay [3] and in assay [4]. Moreover, the activity, negative = inhibition in assay [2] (parasite line A) was -6.43% (inactive); in assay [2] (parasite line B), 4.85% (inactive).

On to `CO[C@H]1C[C@@H]2CC[C@@H](C)[C@@](O)(O2)C(=O)C(=O)N2CCCC[C@H]2C(=O)O[C@H]([C@H](C)C[C@@H]2CC[C@@H](OC(=O)C(C)(CO)CO)[C@H](OC)C2)CC(=O)[C@H](C)/C=C(\C)[C@@H](O)[C@@H](OC)C(=O)[C@H](C)C[C@H](C)/C=C/C=C/C=C/1C`, for which the figures for the Z-AUC in [1], in assay [1] (setting [6]) and in assay [1] (measured here: PEO4 Z-AUC) were -1.22 (inactive), -1.04 and -0.64, respectively. Also, the activity, negative = inhibition in assay [2] (parasite line A) was 5.02% (inactive); in assay [2] (parasite line B), 6.39% (inactive). Further, the Potency result in the assay with 3D7, with 7G8, in the assay with AA1029, in the assay with AS120 and in the assay on ATS189 was “inactive” each time.

For the compound `CCCCC/C=C\C/C=C\C/C=C\CCCCC(=O)O`, the activation in [5] is -11.8% [at 5 µM] (inactive). The activity change, negative = inhibition is -11% [at 5 µM] (inactive) in [3] and 4.34% [at 5 µM] (inactive) in assay [4]. In addition, the activity, negative = inhibition in [2] (parasite line A) is -2.11% (inactive); in assay [2] (parasite line B) it was -8.25% (inactive). Further, the Potency entry in the assay on 3D7, in the assay on AA1029, with AS120 and in the assay on ATS189 was “inactive” each time.

As to `CNC(=O)[C@H](Cc1c[nH]c2ccccc12)NC(=O)[C@@H](CC(=O)NO)CC(C)C`, the Z-AUC is 0.599 (inactive) in assay [1], 0.54 in assay [1] (setting [6]) and 0.809 in assay [1] (measured here: PEO4 Z-AUC). Moreover, the values for the Potency (in assay [2] (parasite line A); in the assay with 3D7; in the assay with 7G8) were 11.2 µM (active), 10 µM (active) and 11.2 µM (active), respectively. Besides, the Potency entry in the assay on AA1029 and in the assay with ATS189 was “inactive” throughout.
